The assay deals with RIVA. Briefly: growth inhibition by drug plus 177Lu-lilotomab satetraxetan (1 - RLU/untreated control) (fraction); higher = stronger inhibition. Conditions: 177Lu-lilotomab satetraxetan 0.5 ug/ml. The method, then:
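RIVA (RI-1) ABC-DLBCL cells were pretreated or not for 18 h with 0.5 ug/ml 177Lu-lilotomab satetraxetan (600 MBq/mg), washed and seeded (3000 cells/well) on 384-well plates pre-printed with the Selleck Cambridge Cancer Compound library. Viability was read by RealTime-Glo luminescence on days 3-6 after seeding. Effect = 1 - RLU/mean RLU of the 48 untreated no-drug control wells per plate; Bliss score = (M-E)/(1-Fa).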

Take `CCc1cc(-c2n[nH]c(C)c2-c2ccc3c(c2)OCCO3)c(O)cc1O`: the “growth inhibition by drug plus 177Lu-lilotomab satetraxetan” value (“growth inhibition” for short) (10 nM, time (day): 3) stood at 0.478; the “growth inhibition” value (10 nM, time (day): 4) was determined as 0.547; the “growth inhibition” value (10 nM, time (day): 5) came out at 0.565; the “growth inhibition” value (10 nM, time (day): 6) came to 0.581; the “growth inhibition” value (100 nM, time (day): 3) came to 0.363; the “growth inhibition” value (100 nM, time (day): 4) came to 0.462. For the same compound, the “growth inhibition” value reads like this: (100 nM, time (day): 5) 0.473; (100 nM, time (day): 6) 0.48.
Take `Cc1ccc(Nc2nccc(N(C)c3ccc4c(C)n(C)nc4c3)n2)cc1S(N)(=O)=O` [Pazopanib]: the “growth inhibition” value runs as follows: (10 nM, time (day): 3) 0.437; (10 nM, time (day): 4) 0.548; (10 nM, time (day): 5) 0.557; (10 nM, time (day): 6) 0.564; (100 nM, time (day): 3) 0.418; (100 nM, time (day): 4) 0.47. In addition, the “growth inhibition” value (100 nM, time (day): 5) turned out to be 0.488 and the “growth inhibition” value (100 nM, time (day): 6) was 0.477.
For the compound `COc1ccc(C2=N[C@@H](c3ccc(Cl)cc3)[C@@H](c3ccc(Cl)cc3)N2C(=O)N2CCNC(=O)C2)c(OC(C)C)c1` [Nutlin-3], the “growth inhibition” value turned out to be 0.386 (10 nM, time (day): 3); 0.472 (10 nM, time (day): 4); 0.502 (10 nM, time (day): 5); 0.521 (10 nM, time (day): 6); 0.328 (100 nM, time (day): 3); 0.467 (100 nM, time (day): 4). For the same compound, the “growth inhibition” value runs as follows: (100 nM, time (day): 5) 0.479; (100 nM, time (day): 6) 0.496.
As to `O=C(O)C(=O)O.[NH-]C1CCCCC1[NH-].[Pt+2]` (stereo not given) [Oxaliplatin (Eloxatin)], the “growth inhibition” value runs as follows: (10 nM, time (day): 3) 0.6; (10 nM, time (day): 4) 0.598; (10 nM, time (day): 5) 0.621; (10 nM, time (day): 6) 0.626; (100 nM, time (day): 3) 0.453; (100 nM, time (day): 4) 0.516. Further, the “growth inhibition” value (100 nM, time (day): 5) was found to be 0.534 and the “growth inhibition” value (100 nM, time (day): 6) amounted to 0.531.
For `CNC(=O)[C@@H](NC(=O)[C@H](CC(C)C)[C@H](O)C(=O)NO)C(C)(C)C` [Marimastat], the “growth inhibition” value came to 0.34 (10 nM, time (day): 3); 0.438 (10 nM, time (day): 4); 0.469 (10 nM, time (day): 5); 0.492 (10 nM, time (day): 6); 0.34 (100 nM, time (day): 3); 0.431 (100 nM, time (day): 4). Also, the “growth inhibition” value reads like this: (100 nM, time (day): 5) 0.449; (100 nM, time (day): 6) 0.457.
